# System: Perkinsus marinus PRA240
# Assay: ATP content (proliferation) relative to DMSO control; higher = more parasite growth (less inhibition)
# Settings: 20 µM; 4 days
# Method: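 Perkinsus marinus PRA240 trophozoites (2-5x10^6 cells/ml, 100 µl, 96-well) were exposed once to MMV Malaria Box compounds at 20 µM (0.1% DMSO) in triplicate. ATP content (ATPlite bioluminescence) was read at day 4 post-exposure and normalised to DMSO + cells control wells (100% activity). Compounds were identified by joining plate and well to the Malaria Box list.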
row,Structure (SMILES),ATP content [%]
1,CC(=O)c1ccc(NC(=O)CSc2nc(-c3ccccc3Cl)ns2)cc1,125
2,O=c1cc(NC2CCN(CCCc3ccccc3)CC2)c2cc(Cl)ccc2o1,167
3,Cn1c(=O)n(C)c2cc(CNCCNc3ccnc4cc(Cl)ccc34)ccc21,132
4,COCCn1c(C)nc2ccccc2c1=O,130
5,Cc1c(C)n(CC(O)CNC2CCCCC2C)c2ccccc12 (stereo not given),106
6,COc1ccc(C(=O)C(CCC(CNC(C)(C)C)C(=O)c2ccc(OC)cc2)CNC(C)(C)C)cc1 (stereo not given),120
7,OC1=C2C(=Nc3ccccc3SC2c2ccc(Br)cc2)c2ccccc21 (stereo not given),45.9
8,Cn1c(C(=O)c2cccc3ccccc23)nc2ccccc21,55.5
9,Cc1ccc(Nc2nc(N)c3ccccc3n2)cc1Cl,4.69
10,CC(C)=CCN1CCC(C(=O)Nc2ccc(-c3nc4ccccc4[nH]3)cc2)CC1,81.5
11,Cc1ccc(OCCCCCCNCCO)c(C)c1,164
12,CCOC(=O)c1c(C)n(-c2ccccc2)c2ccc(OC(=O)c3cc(OC)c(OC)c(OC)c3)cc12,141
13,COc1ccc2nc(C)cc(Nc3cccc(O)c3)c2c1,109
14,Cc1cccc(N2C(=O)C3C(C2=O)C2(c4ccccc4)C(=O)C3(c3ccccc3)C(c3ccc4c(c3)OCO4)=C2c2ccc3c(c2)OCO3)c1 (stereo not given),110
15,COc1ccc(-c2nonc2NC(=O)c2cccc(C)c2)cc1OC,82.6
16,CCOc1cccc(C(=O)Nc2ccc(-c3nc4ccccc4[nH]3)cc2)c1,143
17,CCOc1cccc2sc(N(Cc3cccnc3)C(=O)C3CCCCC3)nc12,79.5
18,COc1ccc(CNC2CCN(c3ccc(NC(=O)c4cccc(Cl)c4)cc3)CC2)cc1OC,102
19,COc1ccc(C(O)(CCC(C)C)C(CN2CCOCC2)c2ccc(Cl)cc2)cc1 (stereo not given),91.9
20,O=C(Nc1ccc(CN2CCOCC2)cc1)c1ccc(-c2cc(Cl)ccc2Cl)o1,122

row,Structure (SMILES),ATP content [%]
1,CCOc1cc2c(cc1OCC)C(c1cc(C)c(O)c(C)c1)NCC2 (stereo not given),133
2,CCC(C)NCC(O)(c1ccc(Cl)cc1)c1ccc(Cl)cc1 (stereo not given),78.7
3,CN1CCN(c2ncnc3c2[nH]c2ccc(Cl)cc23)CC1,111
4,COc1ccc(N2CCN(C(CNC(=O)C3CCCCC3)c3ccc4c(c3)OCO4)CC2)cc1 (stereo not given),114
5,O=C(NC1CCN(Cc2ccccc2)CC1)c1cc2nc(-c3ccc(Cl)s3)cc(C(F)(F)F)n2n1,118
6,CCN1CCN(c2cc(C)c3cc(NC(=O)c4ccc(OC)c(OC)c4)ccc3n2)CC1,91.6
7,Cc1cc(NC(=O)c2cccc(C(F)(F)F)c2)n(-c2nc(-c3ccc4c(c3)OCO4)cs2)n1,144
8,CC(C)(C)CC(C)(C)NCC(O)COc1ccc2c(c1)CCC2 (stereo not given),114
9,Cc1ccc2c(C)nc(Nc3nc(C)cc(-c4ccccc4)n3)nc2c1,93
10,CC(NCc1ccccc1)c1cc(Cl)ccc1O (stereo not given),85.9
11,OC(CNC1CCCC1)Cn1c2ccccc2c2ccccc21 (stereo not given),148
12,CCN1CCN(c2c(C(=O)c3ccccc3)cnc3cc(OC)c(OC)cc23)CC1,199
13,CCOc1ccccc1NC(=O)CN1CCN(C(=O)c2ccco2)CC1,66.6
14,COC(=O)c1ccc(Cl)c2c1C1C=CCC1C(c1cccc3ccccc13)N2 (stereo not given),106
15,COc1ccccc1C(=O)ON=C(N)Cc1cccc2ccccc12,148
16,Cc1cc(N2CCCC2)nc(Nc2ccc(NC(=O)CCc3ccccc3)cc2)n1,119
17,CCOc1cc2c(cc1OCC)C(c1cc(Cl)c(O)c(OCC)c1)NCC2 (stereo not given),97.3
18,Cc1ccc(C)c(-c2csc(Nc3ccc(C)c(C)c3)n2)c1,93.6
19,CCN(Cc1ccccc1)C1CCN(Cc2cc(Br)ccc2O)CC1,171
20,CC(O)(c1ccc(Cl)cc1)C(CN1CCCCC1)c1ccccc1 (stereo not given),79.2
